Data as given in PubChem BioAssay.
Active and inactive are the calls of the source. Unless noted, no rule for the calls is given here.

Assays:
[1] = anti-His antibody binders, primary screen, artefact control for SMM control protein annotation, biochemical, small-molecule microarray, 635 nm fluorescence (AID 1128); conditions: anti-His Alexa647 antibody binding, higher = more signal;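 also: score merges feature fluorescence with signal-to-noise for each printed compound spot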
[2] = tested on: Human papillomavirus type 1a E7 protein (residues 1-88); assay: HPV1a E7 small-molecule binders, primary screen, biochemical, small-molecule microarray, residues 1-88, 635 nm (AID 1129); conditions: small-molecule microarray binding, fluorescence 635 nm; higher = more signal
[3] = target: Focal adhesion kinase 1 (Homo sapiens) (UniProt Q05397); assay: small-molecule microarray binders of FAK, primary screen, biochemical, 635/667 nm fluorescence, BSA, DTT (AID 1130); conditions: PTK2 binding, 635 nm fluorescence, higher = more signal;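 also: composite of spot emission at 667 nm and signal to noise over triplicate slides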
Sequence of Focal adhesion kinase 1 (Homo sapiens) (Q05397 whole entry, looked up): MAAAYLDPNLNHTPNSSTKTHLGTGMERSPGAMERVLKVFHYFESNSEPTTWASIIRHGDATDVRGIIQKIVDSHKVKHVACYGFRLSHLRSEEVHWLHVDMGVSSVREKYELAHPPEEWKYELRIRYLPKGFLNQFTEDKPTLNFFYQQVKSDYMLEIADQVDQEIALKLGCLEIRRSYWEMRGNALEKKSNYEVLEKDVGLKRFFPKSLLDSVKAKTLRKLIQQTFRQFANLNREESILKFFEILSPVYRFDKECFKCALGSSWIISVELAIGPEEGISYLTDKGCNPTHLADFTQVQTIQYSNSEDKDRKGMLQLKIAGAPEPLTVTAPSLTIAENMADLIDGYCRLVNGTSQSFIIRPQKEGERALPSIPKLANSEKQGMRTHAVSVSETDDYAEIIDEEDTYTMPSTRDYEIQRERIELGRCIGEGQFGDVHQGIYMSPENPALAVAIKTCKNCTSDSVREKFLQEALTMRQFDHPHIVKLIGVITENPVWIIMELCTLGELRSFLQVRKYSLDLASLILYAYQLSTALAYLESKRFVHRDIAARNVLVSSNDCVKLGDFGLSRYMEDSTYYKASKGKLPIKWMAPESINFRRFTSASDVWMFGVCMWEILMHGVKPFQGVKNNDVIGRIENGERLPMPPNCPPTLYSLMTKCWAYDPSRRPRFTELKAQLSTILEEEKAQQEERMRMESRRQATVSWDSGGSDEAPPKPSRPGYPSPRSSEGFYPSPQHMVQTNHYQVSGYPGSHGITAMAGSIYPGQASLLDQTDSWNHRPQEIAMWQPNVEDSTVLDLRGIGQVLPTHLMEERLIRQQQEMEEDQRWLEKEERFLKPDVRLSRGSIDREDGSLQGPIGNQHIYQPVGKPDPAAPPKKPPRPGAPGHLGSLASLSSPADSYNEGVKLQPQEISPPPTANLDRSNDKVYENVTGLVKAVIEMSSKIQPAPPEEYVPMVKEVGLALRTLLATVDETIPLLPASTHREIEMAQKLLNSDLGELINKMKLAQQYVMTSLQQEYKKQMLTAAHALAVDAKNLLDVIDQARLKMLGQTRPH

[4] = tested on: Fibrinogen (Alexa647-labelled); assay: fibrinogen binders on compound microarrays, profiling panel, artefact control for SMM control-protein annotation, biochemical, small-molecule microarray, 635/667 nm fluorescence (AID 1131); conditions: fibrinogen-A647 binding fluorescence, higher = more signal;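 also: z-score merges 667 nm fluorescence with per-spot signal-to-noise over triplicate slides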
[5] = target: Follistatin (Homo sapiens) (UniProt P19883); assay: follistatin binders on small-molecule microarrays, primary screen, biochemical, small-molecule microarray, 635/667 nm fluorescence (AID 1132); conditions: FST binding, 635 nm fluorescence, higher = more signal
Sequence of Follistatin (Homo sapiens) (P19883 whole entry, looked up): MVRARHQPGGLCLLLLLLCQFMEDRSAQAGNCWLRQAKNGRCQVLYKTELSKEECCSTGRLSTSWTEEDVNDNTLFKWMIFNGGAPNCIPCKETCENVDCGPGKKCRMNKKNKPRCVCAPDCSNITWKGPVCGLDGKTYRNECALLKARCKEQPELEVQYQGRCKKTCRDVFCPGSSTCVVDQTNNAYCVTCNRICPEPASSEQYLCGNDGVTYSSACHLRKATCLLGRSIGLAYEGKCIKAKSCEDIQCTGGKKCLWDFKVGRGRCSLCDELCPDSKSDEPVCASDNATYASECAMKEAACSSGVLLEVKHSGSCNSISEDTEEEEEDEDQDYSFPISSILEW

[6] = target: Fibroblast growth factor 2 (Homo sapiens) (UniProt P09038); assay: FGF2 binders on small-molecule microarrays, primary screen, biochemical, small-molecule microarray, 635/667 nm fluorescence (AID 1133); conditions: small-molecule microarray binding, FGF2, fluorescence 635/667; higher = more signal
Sequence of Fibroblast growth factor 2 (Homo sapiens) (P09038 whole entry, looked up): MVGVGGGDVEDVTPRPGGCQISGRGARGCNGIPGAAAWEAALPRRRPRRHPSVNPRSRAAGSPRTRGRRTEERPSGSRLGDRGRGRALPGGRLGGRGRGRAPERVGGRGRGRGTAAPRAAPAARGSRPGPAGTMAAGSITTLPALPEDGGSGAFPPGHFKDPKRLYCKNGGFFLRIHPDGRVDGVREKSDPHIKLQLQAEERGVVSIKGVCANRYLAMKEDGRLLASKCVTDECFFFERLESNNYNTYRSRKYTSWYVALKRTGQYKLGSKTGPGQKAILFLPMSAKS

[7] = mitochondrial membrane potential change in A549 cells, profiling panel, cell-based, JC-1 fluorescence, basal, 24 h, 100 nL (AID 1138); conditions: higher = more signal;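 also: A549 lung adenocarcinoma cells under basal conditions with no added stimulus; test concentration not given here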
[8] = tested on: Lefty1; assay: Lefty1 binders on small-molecule microarrays, primary screen, biochemical, small-molecule microarray, 635/667 nm fluorescence (AID 1139); conditions: small-molecule microarray binding, fluorescence 635/667; higher = more signal
[9] = tested on: wheat germ agglutinin (Triticum aestivum), Alexa647-labelled; assay: wheat germ agglutinin binders on compound microarrays, profiling panel, artefact control for SMM control-protein annotation, biochemical, small-molecule microarray, 635/667 nm fluorescence (AID 1140); conditions: WGA-A647 binding, 635 nm fluorescence, higher = more signal;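 also: score merges 667 nm feature emission with signal to noise over triplicate slides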
[10] = target: Luciferin 4-monooxygenase (Photinus pyralis) (UniProt P08659); assay: firefly luciferase enzyme inhibitors, primary screen, biochemical, luminescence, purified enzyme, 2006 set (AID 1141); conditions: SteadyGlo luminescence, 30 min, higher = more signal, called active from +8 up or from −8 down;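 also: cell-free assay with purified firefly luciferase at 100 ng per well in PBS; test concentration not given here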
Sequence of Luciferin 4-monooxygenase (Photinus pyralis) (P08659 whole entry, looked up): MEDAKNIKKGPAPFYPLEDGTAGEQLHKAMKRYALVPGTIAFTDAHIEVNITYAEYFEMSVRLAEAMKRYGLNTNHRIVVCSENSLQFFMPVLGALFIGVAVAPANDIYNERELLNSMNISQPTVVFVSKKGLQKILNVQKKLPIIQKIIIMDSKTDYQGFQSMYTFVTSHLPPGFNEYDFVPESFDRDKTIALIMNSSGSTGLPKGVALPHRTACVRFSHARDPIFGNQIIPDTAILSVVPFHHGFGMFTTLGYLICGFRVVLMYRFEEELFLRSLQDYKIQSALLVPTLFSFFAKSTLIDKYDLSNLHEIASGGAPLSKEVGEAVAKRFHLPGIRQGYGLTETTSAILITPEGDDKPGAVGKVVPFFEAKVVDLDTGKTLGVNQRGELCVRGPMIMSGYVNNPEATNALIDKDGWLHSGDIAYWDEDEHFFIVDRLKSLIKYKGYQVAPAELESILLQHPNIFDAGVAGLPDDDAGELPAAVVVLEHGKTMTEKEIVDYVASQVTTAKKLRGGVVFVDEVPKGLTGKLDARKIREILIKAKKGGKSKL

[11] = tested on: Wnt5a (protein binding on small-molecule microarray); assay: Wnt5a binders on small-molecule microarray, primary screen, biophysical, 635/667 nm fluorescence (AID 1142); conditions: 635 nm fluorescence, higher = more signal;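 also: fluorescence read at 667 nm with signal to noise per printed feature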
[12] = cell viability in Huh7 cells, primary screen, cytotoxicity control for HCV replication inhibitor project, CellTiter-Glo luminescence, basal, 48 h (AID 1143); conditions: Huh7 HCV replicon, higher = more signal, called active from +8 up or from −8 down;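 also: Huh7 hepatoma cells carrying a hepatitis C replication reporter with no stimulus; test concentration not given here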
[13] = P. aeruginosa biofilm formation inhibitors, primary screen, PAO1 strain, BacTiter-Glo luminescence, LB-PBS (AID 1144); conditions: 12 h, higher = more signal
[14] = CREB reporter modulators without forskolin, primary screen, cell-based, PC12, CRE-LacZ reporter, unstimulated (AID 1145); conditions: no forskolin, luminescence, 4.5 h, higher = more signal, called active from +8 up or from −8 down
[15] = CREB reporter modulators under forskolin, primary screen, cell-based, PC12, CRE-LacZ reporter, forskolin-stimulated (AID 1146); conditions: luminescence, 4.5 h, higher = more signal, called active from +8 up or from −8 down;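 also: PC12 cells with 6xCRE LacZ reporter stimulated by forskolin 10 µM; beta-galactosidase reporter signal reflecting CREB driven transcription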
[16] = target: Streptavidin (Streptomyces avidinii) (UniProt P22629); assay: streptavidin binders on small-molecule microarray, primary screen, artefact control for SMM compound annotation, biophysical, 635/667 nm fluorescence (AID 1147); conditions: streptavidin binding, higher = more signal;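 also: signal reflects streptavidin binding to arrayed compounds as a control protein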
Sequence of Streptavidin (Streptomyces avidinii) (P22629 whole entry, looked up): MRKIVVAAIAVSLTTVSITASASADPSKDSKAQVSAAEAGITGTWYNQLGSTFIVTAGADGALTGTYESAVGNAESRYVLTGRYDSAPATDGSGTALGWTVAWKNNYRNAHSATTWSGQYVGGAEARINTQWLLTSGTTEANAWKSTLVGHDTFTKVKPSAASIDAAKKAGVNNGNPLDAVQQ

[17] = small-molecule binders of probe aInhba, primary screen, biochemical, small-molecule microarray, 635/667 nm fluorescence (AID 1148); conditions: higher = more signal;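 also: score merges 667nm spot fluorescence with signal-to-noise for antibody binding to printed compounds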
[18] = target: Torsin-1A (Homo sapiens) (UniProt O14656); assay: torsin A binders from cell lysate, primary screen, small-molecule microarray, wild-type, 635/667 nm (AID 1149); conditions: COS7 hTOR1A-WT lysate, 635 nm fluorescence, higher = more signal
Sequence of Torsin-1A (Homo sapiens) (O14656 whole entry, looked up): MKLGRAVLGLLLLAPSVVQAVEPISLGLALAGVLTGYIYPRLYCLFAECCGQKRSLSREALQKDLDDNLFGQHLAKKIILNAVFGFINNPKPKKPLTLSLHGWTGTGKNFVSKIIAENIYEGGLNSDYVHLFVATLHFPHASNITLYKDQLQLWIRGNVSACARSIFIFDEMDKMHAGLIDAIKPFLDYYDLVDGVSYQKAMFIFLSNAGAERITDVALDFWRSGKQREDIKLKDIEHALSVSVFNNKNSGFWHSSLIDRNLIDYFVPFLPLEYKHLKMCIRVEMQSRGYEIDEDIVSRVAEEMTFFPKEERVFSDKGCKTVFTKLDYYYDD

[19] = target: Torsin-1A (Homo sapiens) (UniProt O14656); assay: small-molecule binders of mutant TOR1A in lysate, primary screen, cell lysate, small-molecule microarray, COS7 lysate, 635/667 nm fluorescence (AID 1150); conditions: COS7 hTOR1A mutant lysate, 635 nm fluorescence, higher = more signal;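 also: score pools 667 nm emission and signal to noise measuring lysate protein binding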
[20] = tested on: Sonic hedgehog protein (Shh); assay: small-molecule binders of Shh protein, primary screen, biochemical, small-molecule microarray, 635/667 nm fluorescence (AID 1151); conditions: small-molecule microarray binding, 635 nm fluorescence; higher = more signal;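 also: Shh protein binding to compounds spotted on small-molecule microarray slides; score combines spot fluorescence intensity with signal-to-noise across triplicate slides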

Row | SMILES | composite z-score [1] | composite z-score [2] | composite z-score [3] | composite z-score [4] | composite z-score [5] | composite z-score [6] | z-score [7] | composite z-score [8] | composite z-score [9] | z-score [10] | composite z-score [11] | z-score [12] | z-score [13] | z-score [14] | z-score [15] | composite z-score [16] | composite z-score [17] | composite z-score [18] | composite z-score [19] | composite z-score [20]
1 | NC(=O)N1C(=O)C2C(C1=O)C1C=C(CCCO)C2C(c2ccc(CN3CCCC3)cc2)N1Cc1cc2c(cc1Br)OCO2 (stereo not given) | 0.197 | -0.445 | -0.214 | -0.713 | 0.583 | 1.2 | -0.193 | 0.117 | -0.419 | 0.542 (inactive) | -0.0793 | -1.34 (inactive) | -0.607 (inactive) | -0.205 (inactive) | -0.274 (inactive) | -0.0077 | -0.322 | 0.283 | 0.479 | 1.13
2 | C[C@@H]1NC(=O)C([C@@H](C)OCc2ccccc2)NC(=O)[C@@]23C(=O)N[C@@H](Cc4ccccc4)C2[C@H](C)[C@@]2(C)O[C@H]2C3/C=C/C/C=C\CNC1=O (stereo not given in full) | -0.839 | -1.36 | -0.526 | -0.397 | 0.0746 | 0.0742 | -0.0956 | 0.0892 | -0.117 | 0.0545 (inactive) | 0.0076 | -0.371 (inactive) | 0.571 (inactive) | -0.507 (inactive) | 0.428 (inactive) | -1.07 | -0.25 | 0.0772 | 0.0936 | 1.12
3 | Cc1ccc(S[C@]2(C(=O)NC3CC3)CC(=O)N(C(C)C)[C@@H]2c2ccc(CO)cc2I)cc1 | 1.49 | 0.882 | 0.411 | -0.36 | 0.536 | -0.471 | 0.51 | 0.303 | 0.969 | 1.29 (inactive) | -0.385 | -4.82 (inactive) | -1.21 (inactive) | 0.299 (inactive) | 1.42 (inactive) | -0.677 | -0.394 | 0.778 | 0.652 | 0.677
4 | C=CC1c2cc(O)c(OC)cc2CCN1C (stereo not given) | 0.586 | -1.39 | -0.636 | -0.934 | -0.424 | -0.475 | -0.0592 | -1.23 | 0.356 | -0.0535 (inactive) | -0.148 | 0.235 (inactive) | 0.51 (inactive) | 0.182 (inactive) | -0.439 (inactive) | -0.0377 | -0.0695 | -0.45 | -0.231 | -0.881
5 | CC(C)NC(=O)[C@@]1(c2ccc([N+](=O)[O-])cc2)CC(=O)N(CC23CC4CC(CC(C4)C2)C3)[C@@H]1c1ccc(CO)cc1 | 0.999 | 1.18 | 0.601 | 0.948 | 1.35 | 1.55 | -0.237 | 1.51 | 0.738 | 0.346 (inactive) | 0.821 | -4.42 (inactive) | -0.336 (inactive) | 0.362 (inactive) | 0.795 (inactive) | 0.771 | 1.19 | 1.17 | 1.36 | 1.95
6 | CCOC(=O)c1cn(C[C@H](Cc2ccccc2)NC(=O)N[C@H](CO)CCc2oc(C(C)=O)c(C(=O)OC)c2C(=O)OC)nn1 | 0.0033 | 1.18 | 0.123 | 0.812 | 1.31 | 1.66 | -0.391 | 1.59 | 0.493 | 0.783 (inactive) | 0.0532 | -2.84 (inactive) | 0.279 (inactive) | 1.4 (inactive) | -0.158 (inactive) | 0.486 | -0.0762 | 0.439 | 0.692 | 1.63
7 | COC(=O)C(CC#Cc1ccc2c(c1)[C@]1(C(=O)N2)[C@H](c2ccccc2OCCO)N2[C@H](c3ccccc3)[C@H](c3ccccc3)OC(=O)[C@H]2[C@@H]1C(=O)N1CCc2cc(OC)c(OC)cc2C1)C(=O)OC | 1.3 | 1.21 | 0.317 | 0.601 | 1.32 | 0.667 | -0.668 | 0.896 | 0.28 | -0.242 (inactive) | 0.237 | -3.09 (inactive) | -0.888 (inactive) | -0.0515 (inactive) | 0.509 (inactive) | 1.11 | -0.138 | 0.757 | 0.674 | 1.82
8 | COC(=O)[C@H](Cc1ccc(O)cc1)N[C@@H](/C=C/C1CC1)[C@H](O)Cc1ccccc1 | 0.257 | -0.506 | -0.408 | -0.785 | 0.156 | 0.0843 | 0.091 | 0.389 | -0.185 | 0.209 (inactive) | -0.377 | -0.794 (inactive) | 0.814 (inactive) | 7.92 (inactive) | 1.6 (inactive) | -0.295 | -0.153 | -0.474 | 0.0615 | -0.142
9 | CCOC(=O)C1=C[C@@H](C(C)(C)C)N(S(=O)(=O)c2ccc(C)cc2)[C@H]1c1ccc(C#N)cc1 | 1.16 | 1.23 | 0.637 | 0.996 | 0.599 | 0.0014 | 1.53 | 0.307 | 1.08 | 1.82 (inactive) | 0.327 | -3.61 (inactive) | 0.261 (inactive) | -0.228 (inactive) | 0.624 (inactive) | 0.948 | 0.0785 | 0.855 | 1.57 | -0.264
10 | COc1cc(CO)cc(I)c1O[C@H]1C=C(C(=O)NCCO)C[C@@H](NC2CCCCCC2)[C@@H]1O | 0.34 | 1.14 | -0.433 | 0.794 | 0.931 | 1.01 | 1.88 | 1.37 | 0.246 | 4.69 (inactive) | 0.29 | -1.65 (inactive) | 0.0741 (inactive) | 5.46 (inactive) | 0.0453 (inactive) | -0.0211 | -0.0115 | 0.0076 | 0.243 | 1.3
